Reference: PubChem BioAssay (NCATS)
Results filed as inconclusive are left out. The source made the active and inactive calls. Unless noted, calls come from the whole dose curve.

Columns and labels:
[1] = qHTS for Inhibitors of the Functional Ribonucleoprotein Complex (vRNP) of Lassa (LASV) Arenavirus: LASV Primary Screen - GLuc reporter signal (AID 1347082; calls by dose curve; tested in HEK293 reporter line; note: nearly all actives have a fitted effect of over 60% in size)
[2] = qHTS for Inhibitors of the Functional Ribonucleoprotein Complex (vRNP) of Lassa (LASV) Arenavirus: Viability assay - alamar blue signal for LASV Primary Screen (AID 1347083; calls by dose curve; tested in HEK293 reporter line; note: nearly all actives have a fitted effect of over 80% in size)
[3] = qHTS for Inhibitors of the Functional Ribonucleoprotein Complex (vRNP) of Lymphocytic Choriomeningitis Arenaviruses (LCMV): Viability assay - alamar blue signal for LCMV Primary Screen (AID 1347085; calls by dose curve; tested in HEK293 reporter line; note: nearly all actives have a fitted effect of over 80% in size)
[4] = target: Nucleoprotein (Lymphocytic choriomeningitis virus (strain Armstrong)) (UniProt P09992); test: qHTS for Inhibitors of the Functional Ribonucleoprotein Complex (vRNP) of Lymphocytic Choriomeningitis Arenaviruses (LCMV): LCMV Primary Screen - GLuc reporter signal (AID 1347086); note: nearly all actives have a fitted effect of over 70% in size

Measured: Potency
Potency is the fitted concentration of half-maximal effect.

Chain of Nucleoprotein (Lymphocytic choriomeningitis virus (strain Armstrong)) (P09992 whole entry, looked up): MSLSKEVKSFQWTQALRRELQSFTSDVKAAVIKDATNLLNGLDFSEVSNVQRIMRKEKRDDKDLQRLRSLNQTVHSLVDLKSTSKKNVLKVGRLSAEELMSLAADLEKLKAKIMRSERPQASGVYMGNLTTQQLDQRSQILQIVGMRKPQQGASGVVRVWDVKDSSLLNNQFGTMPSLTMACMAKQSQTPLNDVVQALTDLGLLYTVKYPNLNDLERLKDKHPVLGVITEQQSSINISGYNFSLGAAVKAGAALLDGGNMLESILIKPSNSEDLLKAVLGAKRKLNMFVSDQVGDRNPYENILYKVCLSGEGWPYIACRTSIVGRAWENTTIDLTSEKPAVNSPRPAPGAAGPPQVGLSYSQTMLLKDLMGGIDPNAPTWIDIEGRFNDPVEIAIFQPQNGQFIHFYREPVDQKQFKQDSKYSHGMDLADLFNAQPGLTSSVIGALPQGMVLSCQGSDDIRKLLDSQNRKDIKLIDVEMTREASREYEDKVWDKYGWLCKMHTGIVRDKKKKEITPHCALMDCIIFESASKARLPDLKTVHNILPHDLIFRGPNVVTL

C[C@]12C[C@H](O)[C@H]3[C@@H](CCC4=CC(=O)CC[C@@]43C)[C@@H]1CC[C@@H]2C(=O)CO
inactive: [1] | [2] | [3] | [4]

Cc1cc(-c2ccccc2)nnc1NCCN1CCOCC1
inactive: [1] | [2] | [3] | [4]

O=C(Nc1cccc(C2=NCCN2)c1)Nc1cccc(C2=NCCN2)c1
inactive: [1] | [2] | [3] | [4]

O=C(O)c1ccccn1
inactive: [1] | [2] | [3] | [4]

CCOC(=O)C(=O)CCCCCCl
inactive: [1] | [2] | [3] | [4]

CCCCC(CC)COC(=O)/C=C/c1ccc(OC)cc1 (stereo unspecified)
inactive: [1] | [2] | [3] | [4]

CC[N+](C)(CC)CCOC(=O)C(O)(c1ccccc1)C1CCCCC1 (stereo unspecified)
inactive: [1] | [2] | [3] | [4]

Cc1c(CN2CCN(C(=O)C(C)C)CC2)sc2c(N3CCOCC3)nc(-c3cnc(N)nc3)nc12
active: [1] 273 nM | [2] 137 nM | [3] 273 nM | [4] 217 nM

Nc1ccc(O)c([N+](=O)[O-])c1
inactive: [1] | [2] | [3] | [4]

CN1CC[C@@H](c2c(O)cc(O)c3c(=O)cc(-c4ccccc4Cl)oc23)[C@@H](O)C1
active: [1] 544 nM | [2] 137 nM | [3] 217 nM | [4] 344 nM

CCCN(CCC)c1c([N+](=O)[O-])cc(S(N)(=O)=O)cc1[N+](=O)[O-]
inactive: [1] | [2] | [3] | [4]

COc1cc2c(cc1OC)C(=O)CC2
inactive: [1] | [2] | [3] | [4]

CC[C@@H]1C(=O)OC[C@@H]1Cc1cncn1C
inactive: [1] | [2] | [3] | [4]

CN(C(=O)C(Cl)Cl)c1ccc(OC(=O)c2ccco2)cc1
inactive: [1] | [2] | [3] | [4]

C=CC(=O)Nc1cc2c(Nc3ccc(F)c(Cl)c3)ncnc2cc1C#CC(C)(C)N1CCN(C)CC1
inactive: [1] | [2] | [3] | [4]

Cc1c(C(=O)Nc2ccc(N3C[C@@H](C)O[C@@H](C)C3)nc2)cccc1-c1ccc(OC(F)(F)F)cc1
inactive: [1] | [2] | [3] | [4]

CC(=O)NC(C)c1ccc(Oc2ccc(OC(C)C)cc2)cc1 (stereo unspecified)
inactive: [1] | [2] | [3] | [4]

C=CC(=O)Nc1cccc(Oc2nc(Nc3ccc(N4CCN(C)CC4)cc3OC)ncc2Cl)c1
active: [2] 38.5 nM | [3] 48.5 nM
inactive: [1] | [4]

CC(=O)Nc1ccc([C@H](C)C(=O)Nc2ncc(C(C)C)s2)cc1
active: [1] 3060 nM | [2] 1220 nM | [3] 611 nM | [4] 1090 nM

CC(=O)OCC(=O)[C@@]1(O)[C@H](C)C[C@H]2[C@@H]3C=C(C)C4=Cc5c(cnn5-c5ccccc5)C[C@]4(C)[C@@H]3[C@@H](O)C[C@@]21C
inactive: [1] | [2] | [3] | [4]

CC(C)=CCCC(C)=CCCC(C)=CCSc1ccccc1C(=O)O
active: [1] 5440 nM | [2] 2430 nM | [3] 9680 nM | [4] 4320 nM

O=C(O)CCC1CCC(c2cc(F)ccc2F)(S(=O)(=O)c2ccc(Cl)cc2)CC1 (stereo unspecified)
inactive: [1] | [2] | [3] | [4]

c1ccc2[nH]ccc2c1
inactive: [1] | [2] | [3] | [4]

CCN(CC)CCCCNc1nc2cc(Cl)c(Cl)cc2nc1-c1ccc(-c2cccs2)s1
inactive: [1] | [2] | [3] | [4]

CO[C@H]1C=CC=C(C)C(=O)NC2=CC(=O)C(NCCN(C)C)=C(C[C@@H](C)C[C@H](OC)[C@@H](O)[C@@H](C)C=C(C)[C@@H]1OC(N)=O)C2=O
active: [1] 685 nM | [2] 611 nM | [3] 544 nM | [4] 306 nM

CC(=O)N[C@@H](Cc1ccc(O)cc1)C(=O)O
inactive: [1] | [2] | [3] | [4]

Cc1cccc(C)c1NC(=O)c1ccc(N)cc1
inactive: [1] | [2] | [3] | [4]

COc1cccc2c1CCCC2CCCN1CCN(C2CCCCC2)CC1 (stereo unspecified)
inactive: [1] | [2] | [3] | [4]

Nc1nnnn1-c1ccccc1
inactive: [1] | [2] | [3] | [4]

CCCCCCCCCCCCCC(=O)N[C@H](CO)[C@H](O)c1ccc([N+](=O)[O-])cc1
inactive: [1] | [2] | [3] | [4]

C[C@@H]1CN(c2c(F)c(N)c3c(=O)c(C(=O)O)cn(C4CC4)c3c2F)C[C@H](C)N1
inactive: [1] | [2] | [3] | [4]

Cc1ccccc1C(C(=O)NC1CCCC1)N(C(=O)Cn1cnc2ccccc21)c1cccc(F)c1 (stereo unspecified)
inactive: [1] | [2] | [3] | [4]

C1=CC2C3C=CC(C3)C2C1 (stereo unspecified)
inactive: [1] | [2] | [3] | [4]

CS(=O)(=O)Oc1ccc2c(NC(N)=O)c(C(=O)c3ccc(Cl)cc3Cl)oc2c1
inactive: [1] | [4]
active: [2] 27300 nM | [3] 27300 nM

N#CC[C@H](C1CCCC1)n1cc(-c2ncnc3[nH]ccc23)cn1
inactive: [1] | [2] | [3] | [4]

CCOC(=O)c1cccnc1
inactive: [1] | [2] | [3] | [4]

NC(CO)(CO)CCc1ccc(Sc2cccc(OCc3ccccc3)c2)cc1Cl
inactive: [1] | [2] | [3] | [4]

CCOC(=O)c1c(C)n(C)c2ccc(O)cc12
inactive: [1] | [2] | [3] | [4]

CN1Cc2cc(C(=O)N3CCC(C4CCNCC4)CC3)ccc2N[C@@H](CC(=O)O)C1=O
inactive: [1] | [2] | [3] | [4]

NC(=O)Nc1cc(-c2cccc(F)c2)sc1C(=O)N[C@H]1CCCNC1
active: [1] 1220 nM | [2] 306 nM | [3] 1530 nM | [4] 3430 nM

CC1=C(C/C=C(\C)CCC[C@H](C)CCC[C@H](C)CCCC(C)C)C(=O)c2ccccc2C1=O
inactive: [1] | [2] | [3] | [4]

CCCCCCCCCCC(CO)CCCCCCCC (stereo unspecified)
inactive: [1] | [2] | [3] | [4]

Nc1ccc(-c2ccc3ncc4ccc(=O)n(-c5cccc(C(F)(F)F)c5)c4c3c2)cn1
active: [1] 2.4 nM | [2] 2.7 nM | [3] 5.4 nM | [4] 5.4 nM

COc1nc(-c2ccc3c(c2)OCO3)n(-c2ccc(NC(=O)CSc3ccccc3)cc2)n1
inactive: [1] | [2] | [3] | [4]

CCOc1ccc(Cc2cc([C@@H]3O[C@H](CO)[C@@H](O)[C@H](O)[C@@H]3O)ccc2Cl)cc1
inactive: [1] | [2] | [3] | [4]

c1ccc(-c2nn3c(c2-c2ccnc4cc(OCCN5CCOCC5)ccc24)CCC3)nc1
inactive: [1] | [2] | [3] | [4]

OCCn1cc(-c2cnc3nnn(Cc4ccc5ncccc5c4)c3n2)cn1
inactive: [1] | [2] | [3] | [4]

C[C@H](NC(=O)Cc1cc(F)cc(F)c1)C(=O)N[C@@H]1C(=O)N(C)c2ccccc2-c2ccccc21
inactive: [1] | [2] | [3] | [4]

Cn1c(Nc2ccc(C(F)(F)F)cc2)nc2cc(Oc3ccnc(-c4ncc(C(F)(F)F)[nH]4)c3)ccc21
inactive: [4]
active: [1] 21700 nM | [2] 2430 nM | [3] 8630 nM

CNC(=O)c1ccc(N2C(=S)N(c3ccc(C#N)c(C(F)(F)F)c3)C(=O)C2(C)C)cc1F
inactive: [1] | [2] | [3] | [4]

CC(C)(C(=O)NCC(F)(F)C(F)(F)F)C(=O)N[C@@H]1C(=O)Nc2ccccc2-c2ccccc21
active: [1] 24300 nM | [2] 19300 nM | [3] 5440 nM | [4] 10900 nM

CC1=C(CO)C(=O)O[C@@H]([C@@H](C)[C@H]2CC[C@H]3[C@@H]4C[C@H]5O[C@]56[C@@H](O)C=CC(=O)[C@]6(C)[C@@H]4CC[C@]23C)C1
active: [1] 863 nM | [2] 3060 nM | [3] 3850 nM | [4] 1530 nM

O=C(O)[C@@H](c1ccc(OCc2ccc3ccccc3n2)cc1)C1CCCC1
inactive: [1] | [2] | [3] | [4]

N[C@H]1C(O)O[C@H](CO)[C@@H](O)[C@@H]1O (stereo partly specified)
inactive: [1] | [2] | [3] | [4]
